# PINK1 expr mod = modulators of PINK1 expression; Potency, µM (highest dose often 76.6 µM), for inactives: top-dose activation (PINK1 increase), actives largely listed as activators; 410,000 tested, 0.2% active; PINK1 immunofluorescence, high-content cytometry, 24 h; active = well fitted activation curve with a large enough effect; inconclusive = small, poorly fitted or top-dose-only effect; cell line not stated here; note: % of control where 0% means no effect; nearly all actives have a fitted effect of over 65% in size
#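 PINK1 protein, normally rapidly degraded, was detected by immunofluorescence after 24 hour compound treatment of a stable cell line. Titration data (5 concentrations) came from laser-scanning cytometry, with CCCP-treated wells as controls.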
# Nrf2 block = blocks Nrf2 signaling; A549 ARE-Fluc reporter, luciferase luminescence, 18-24 h; 360,000 tested, 2.1% active; Potency, µM (highest dose often 46 µM), inactives show top-dose activity change, negative = inhibition, actives largely listed as inhibitors; AID 504444; note: % is set by controls: 0 for no effect and ±100 for the full control effect; nearly all actives have a fitted effect of over 60% in size
#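 Nrf2 function is reported as luminescence of an ARE-controlled luciferase in A549 cells. Compounds were tested at several concentrations, and a CellTiter-Fluor read on the same wells flagged cytotoxicity.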
# A549 tox = counter-screen for Nrf2 inhibitors: cytotoxicity in A549 cells; 390,000 tested, 0.16% active; AID 504648; A549 ARE-Fluc cells, CellTiter-Fluor viability, 18-24 h; Potency, µM (doses to about 46 µM), without a hit: at the highest dose activity change, negative = cytotoxicity, most hits filed as inhibitors; note: % is set by controls: 0 for no effect and ±100 for the full control effect
#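 A549 ARE-Fluc cells in 5% FBS OPTI-MEM, 5000 cells/well, rested 2 h then exposed to compounds in concentration-response for 18-24 h at 37 °C. Viability by CellTiter-Fluor fluorescence (Ex 405/Em 525) after 30 min; luciferase luminescence (BugLite, 15 min, RT) read afterwards.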
# Epigenetic reg = derepresses silenced GFP reporter in murine cells. murine LDR cells, GFP reporter derepression, 30 h. Potency, µM (top dose mostly 53.9 µM), inactives show top-dose GFP activation, actives largely listed as activators. 280,000 tested, 0.2% active. AID 1865; note: % of control where 0% means no effect; nearly all actives have a fitted effect of over 60% in size
#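 GFP-positive cell count by laser-scanning cytometry (objects 20–120 um) after 30 h, 37 C compound exposure of murine LDR cells; reporter is CMV-GFP integrated at a silenced locus, inducible by HDAC or DNMT inhibitors.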
# Nrf2 ARE act = activators of Nrf2 (ARE) signaling | AREc32 ARE-luciferase reporter (MCF7-derived line), luminescence, 24 h | Potency, µM (highest dose often 46.1 µM), for the others: at the highest dose activation, most hits filed as activators | 410,000 tested, 0.31% active; note: % of control where 0% means no effect; nearly all actives have a fitted effect of over 65% in size
#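 Each well held 1000 AREc32 cells, which were incubated with compound for 24 hr at 37 deg C after overnight attachment, and ARE reporter activity was quantified by firefly luciferase luminescence.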
# Active calls of the source: *; ? = inconclusive; nt = not tested or not shown; [ ] = remark or other dose. Sampled rows, rich in hits. Any-hit rate of the full collection: about 2.4%. Unless noted, calls come from the whole dose curve; as a rule, active = well fitted curve in the direction sought with a large enough effect; inconclusive = small, poorly fitted or top-dose-only effect, or another doubt; inactive = no such curve, though single readings can be large; an effect the other way counts as inactive or inconclusive. Potency is the fitted concentration of half-maximal effect.
SMILES,PINK1 expr mod,Nrf2 block,A549 tox,Epigenetic reg,Nrf2 ARE act
NS(=O)(=O)c1ccc(N2N=C(c3ccccc3)CC2c2cccc(F)c2)cc1 (stereo unspecified),-4%,-16%,-12%,10%,6%
CN(Cc1ccccc1F)C(=O)c1ccc(NC(=O)CC2SC(N3CCCCC3)=NC2=O)cc1 (stereo unspecified),1%,15%,7%,nt,2%
COc1ccc(OC)c2sc(NC(=O)CCSc3ccccc3)nc12,8%,-9%,4%,1%,4%
CCOc1ccc(CCNC(=O)c2cc3ccccn3n2)cc1OCC,0%,21µM*,-7%,-1%,2%
COc1ccc(S(=O)(=O)Nc2ccc(F)cc2)cc1N(C)S(=O)(=O)c1ccc(Cl)cc1,nt,?,-29%,1%,8%
CS(=O)(=O)NCCNc1ncc(C(F)(F)F)cc1Cl,1%,14%,3%,1%,0%
Cc1cc2c(s1)c1cnn(Cc3cccc([N+](=O)[O-])c3)c(=O)c1n2C,nt,-17%,11%,nt,nt
COc1cccc(C(=O)Nc2nc(-c3ccncc3)cs2)c1,0%,?,1%,4%,2%
CSc1ncc(C(=O)N2CCN(c3cccc(Cl)c3)CC2)c(C)n1,3%,-5%,3%,0%,1%
CCCCN1C(C(=O)c2ccccc2)=C(OC(=O)CC)c2ccccc2S1(=O)=O,22%,21µM*,?,-4%,-3%
Oc1ccc(CNc2ccccc2Br)c2cccnc12,nt,?,-7%,nt,nt
c1coc(CNc2ncnc3c2oc2ccccc23)c1,4%[38.3 µM],?,-3%,0%,1.6µM*
CCOc1ccc(N(CC(=O)Nc2cccc(F)c2)S(=O)(=O)c2c(C)noc2C)cc1,3%,13µM*,-16%,0%,-1%
CN(C)S(=O)(=O)c1ccc2c(c1)nc(CCC(=O)NCc1ccc(Cl)cc1)n2C,5%,23µM*,6%,-5%,1%
COc1ccc(NC(=O)COC(=O)c2cc(=O)c3ccccc3o2)cc1OC,7%,21%,0%,nt,13µM*
Cc1ccc(NC(=O)c2ccc(NC(=O)N3CCSc4ncccc43)cc2)c(Cl)c1,1%,-9%,-5%,14%,0%
Cc1ccc(-c2nn(-c3ccccc3)cc2C=C2C(=O)CC(C)(C)CC2=O)cc1,-1%,?,-1%,?,8%
Cc1ccc(C(=O)Nc2cccc(-c3nc(CNC(=O)c4cccc(N(C)C)c4)c(C)o3)c2)s1,0%,nt,nt,nt,nt
N[C@@]1(C(=O)O)CN[C@@H](C(=O)O)C1,nt,nt,nt,1%,nt
CCOc1ccc(NCc2cc3cc(OC)ccc3[nH]c2=O)cc1,0%,26µM*,-12%,-9%,0%
O=C(Nc1cccc(N2CCC(NCc3cnn(-c4ccccc4)n3)CC2)c1)c1cccnc1,-1%,nt,nt,nt,nt
O=C(CCNc1cccc(C(F)(F)F)c1)c1ccco1,10%[38.3 µM],23%,-6%,2%,16µM*
O=c1c2ccccc2nc(COc2ccccc2)n1/N=C/c1ccc(O)cc1O,0%,26µM*,-10%,0%,-1%
CC1CCCN(S(=O)(=O)c2ccc(C(=O)Nc3nnc(-c4ccccn4)o3)cc2)C1 (stereo unspecified),0%,13µM*,0%,-7%,2%
Cc1cc(N2C(=O)c3ccccc3C2=O)no1,nt,14%,1%,nt,nt
SMILES,PINK1 expr mod,Nrf2 block,A549 tox,Epigenetic reg,Nrf2 ARE act
O=C(NC(c1cccnc1)C(F)(F)F)c1cnn(-c2nccc(-c3cccs3)n2)c1C1CC1 (stereo unspecified),2%,nt,nt,nt,nt
O=C(Nc1ccccc1OC(=O)c1ccc(Cl)cc1)c1ccc(Cl)cc1,3%,?,2%,0%,?
CC(C)(C)c1ccc(C2CC2C(=O)N/N=C\c2ccc[nH]2)cc1 (stereo unspecified),?,1.6µM*,5.8µM*,2%,0%[9.22 µM]
Cc1ccc(CNC(=O)c2cnn(-c3cccc(C)c3)c2C2CCN(C(=O)OC(C)(C)C)CC2)cc1,0%,18µM*,-27%,0%,0%
O=C(c1ccc(F)cc1F)C1CCN(c2ccc([N+](=O)[O-])cn2)CC1,4%,23µM*,-17%,3%,1%
N=C1S/C(=C\c2ccc(-c3cccc(Cl)c3)o2)C(=O)N1c1nccs1,9%,8.2µM*,?,?,9%
Cc1cc(C)n2nc(-c3ccco3)nc2n1,0%,5%,1%,-1%,13µM*
Cc1c(C(=O)NCC2COc3ccccc3O2)oc2ccc(S(=O)(=O)N3CCOCC3)cc12 (stereo unspecified),0%,18µM*,-16%,0%,-1%
C#CCSc1nnc(-c2cccc3ccccc23)o1,-2%[38.3 µM],27%,-1%,nt,11µM*
O=[N+]([O-])c1ccc(Cl)c(S(=O)(=O)/N=C(/Sc2ccc(Br)cc2)c2ccccc2)c1,1%,3%,-10%,nt,nt
C=CCSc1nnc(C2CCCN(Cc3ccccc3O)C2)n1C (stereo unspecified),0%,nt,nt,nt,nt
Cc1ccccc1Nc1nnc(SCC(=O)c2c(N)n(C)c(=O)n(C)c2=O)s1,1%,-1%,2%,-4%,0%
CN1C2=CC=CC=CC2=[N+](C)C12C=CC(=[N+]([O-])[O-])C=C2[N+](=O)[O-] (stereo unspecified),1%,23µM*,18µM*,-1%,3%
CC1(C)CC(N2CCCC2)=CC(=[N+]2CCCCCC2)C1,?,-20%,-23%,5%,-1%
CC(/C=N/NC(=O)CSc1nnc(SCc2ccccc2)s1)=C\c1ccco1,-2%,1%,-1%,0%,11µM*
Cc1ccc(S(=O)(=O)c2nnn3c2nc(NCCc2ccccc2)c2sccc23)cc1,5%,21µM*,-1%,1%,-1%
CC1=C(C(=O)OC(C)C)C(c2cn(-c3ccccc3)nc2-c2cccs2)NC(=O)N1 (stereo unspecified),-1%,18µM*,?,-2%,2%
N=C1/C(=C/c2cccs2)C(=O)N=C2SN=C(SCc3ccccc3)N12,?,-20%,-25%,-1%,0%
